Measured values from PubChem BioAssay AID2685 (National Center for Advancing Translational Sciences (NCATS), 2010).
In all, about 320,000 compounds went through this assay and about 2,100 (0.66%) were called active. Not shown: some 53% with an inconclusive outcome. Calls come from the whole dose curve; as a rule, active = well fitted inhibition curve with a large enough effect in the signal ratio, with a control signal flat (not every such curve was filed as active); inconclusive = small, poorly fitted or top-dose-only effect, or effect the other way, or a change in a side signal; inactive = flat fitted curve, though single readings scatter; the % refers to the signal ratio. For the sample, actives were picked, then their nearest neighbours and some compounds at random.

Assay: qHTS Assay for Lipid Storage Modulators in Drosophila S3 Cells;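 for cell number change: cells counted by Cell Tracker Red CMTPX staining in the red channel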; for lipid storage change, negative = inhibition: % is set by controls: 0 for no effect and ±100 for the full control effect
Conditions: BODIPY lipid droplet fluorescence, 18-24 h, cells fed with added oleic acid; cell number change: measured here: cell count max response; series mostly up to 46.1 µM; lipid storage change, negative = inhibition: at the top concentration
How it was run: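 Laser-scanning cytometry quantifies lipid droplet accumulation (500–530 nm total intensity; droplet/cell object ratio) in oleic acid-fed (400 uM added) Drosophila S3 cells treated with a concentration series. 20 uM Triacsin C defined 100% inhibition.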
Potency is the fitted concentration of half-maximal effect.

SMILES | lipid storage change, negative = inhibition | cell number change [%] | Potency | outcome
O=C(NC(=O)c1c(Cl)cccc1Cl)Nc1ccc(Oc2cccnc2)nc1 | 8.04% (inactive) | 1.56 |  | 
Cc1ccccc1-n1ncc2c1CC(C)(C)CC2NC(=O)CCC(F)(F)F (stereo unspecified) | 3.89% (inactive) | 7.77 |  | 
O=C(CCn1[nH]c(=O)c2ccccc2c1=O)NCCO |  | 1.53 | 11.6 µM (active) | 
Cc1ccc(-c2nc(C)sc2CC(=O)Nc2cccc(C)c2C)cc1 | 0.0243% (inactive) | 6.08 |  | 
Cc1sc(NC(=O)c2ccco2)c(C(c2cccnc2)N2CCN(CCO)CC2)c1C (stereo unspecified) | -3.36% (inactive) | -13.8 |  | 
Cc1cc(OCC(=O)NCCCn2ccnc2)c2c(C)c(C)c(=O)oc2c1 |  |  | 13 µM (active) | 
Cn1ccs/c1=N\C(=O)Nc1cccc(Cl)c1 | 11.8% (inactive) | 1.31 |  | 
CCOC(=O)C1(Cc2ccccc2C(F)(F)F)CCN(C2CCN(C(C)=O)CC2)CC1 | 6.45% (inactive) | 11.4 |  | 
CCOC(=O)[C@@H]1[C@H]2COc3ccccc3[C@H]2N2C(=O)N(c3ccc(Cl)cc3)C(=O)[C@]12C | 17.4% (inactive) | 10.8 |  | 
Cc1cc(C)c2c(N)c(C(=O)c3ccc(Br)cc3)oc2n1 | -2.5% (inactive) | -13.1 |  | 
c1ccc(N2CCN(c3ncccn3)CC2)cc1 |  | -7.61 |  | inactive
CN(CC1CCCO1)S(=O)(=O)c1ccc(C(=O)Nc2ccc([N+](=O)[O-])cc2)cc1 (stereo unspecified) |  | -17.5 | 12.6 µM (active) | 
Cc1ccc2nc(-c3ccccc3)c(-c3ccccc3)nc2c1 | 21.7% (inactive) | 8.82 |  | 
CCOC(=O)CN(C(=O)COc1nc(C)cc(C)c1C#N)c1cccc(Cl)c1 | 3.11% (inactive) | 6.09 |  | 
CCCCn1c(SCC(=O)NCc2ccco2)nc2c1c(=O)n(C)c(=O)n2C | -0.0096% (inactive) | -2.87 |  | 
Cc1ccccc1NC(=O)/C=C/c1cccs1 | -3.06% (inactive) | -15.7 |  | 
O=S(=O)(/N=C(/Nc1ccccc1F)c1ccccc1)c1ccccc1 |  |  |  | inactive
CN(C)C(=S)Nc1cccc(F)c1 | -8.92% (inactive) | 0.661 |  | 
NS(=O)(=O)c1ccc(NC(=S)NC(=O)c2cccs2)cc1 | -5.53% (inactive) | -5.36 |  | 
CCCCN(C(=O)C1CC(=O)N(c2ccc(C)cc2)C1)c1c(N)n(CCC)c(=O)[nH]c1=O (stereo unspecified) |  | -1.39 | 20.6 µM (active) | 
COC(=O)C1(C(F)(F)F)N=C(C(F)(F)F)Nc2ccc(Cl)cc21 (stereo unspecified) | -2.99% (inactive) | 5.94 |  | 
COc1ccccc1Oc1nc([N+](=O)[O-])nn1CC(N)=O | 22.6% (inactive) | -6.43 |  | 
COc1cccc(Oc2cn[nH]c2-c2ccc(OCC(=O)NN)cc2O)c1 |  | 0.872 |  | inactive
Cc1ccc([N+](=O)[O-])cc1NC(=O)CN(C)CCOc1ccccc1 | 14.4% (inactive) | 12 |  | 

SMILES | lipid storage change, negative = inhibition | cell number change [%] | Potency | outcome
COC(=O)c1c(NC(=O)c2ccco2)sc(C(=O)N2CCCC2)c1C | 19.5% (inactive) | -26.3 |  | 
CCCCn1c(CN2CCN(c3ccccc3)CC2)nc2c1c(=O)n(C)c(=O)n2C |  | -29.7 | 20.6 µM (active) | 
Fc1ccc(-c2csc(-c3cccnc3)n2)cc1F | 14.8% (inactive) |  |  | 
CC(=O)NNc1[nH]c2c(c(=O)c1[N+](=O)[O-])c(=O)n(C)c(=O)n2C | -5.91% (inactive) | -5.05 |  | 
COc1cc(S(=O)(=O)NCc2ccncc2)c(OC)cc1Br |  | 3.68 | 23.1 µM (active) | 
CN(Cc1ccccc1)S(=O)(=O)c1ccc(OCC(=O)Nc2cccc([N+](=O)[O-])c2)cc1 | 5.75% (inactive) | 18.8 |  | 
CCC(C)N(C(=O)Cn1nnc(-c2ccc(F)cc2)n1)C1CCS(=O)(=O)C1 (stereo unspecified) | 18.3% (inactive) | 8.11 |  | 
CC(C)Oc1cccc(C(=O)O)c1 |  | 0.0714 | 16.4 µM (active) | 
CCc1nc(SCC(=O)Nc2ccc(F)cc2)c2c(=O)n(C)c(=O)n(C)c2n1 | -28.8% (inactive) | 7.11 |  | 
CNc1nc(N)nc(-c2cc(Cl)ccc2OC)n1 | 22.3% (inactive) | -0.358 |  | 
CC(C)CNC(=O)CSc1nnc(-c2ccccn2)n1Cc1ccccc1 | 0.755% (inactive) | -1.23 |  | 
O=C(NC1CCSC1=O)c1ccc(Oc2cccc(C(F)(F)F)c2)nc1 (stereo unspecified) | -0.249% (inactive) | -7.23 |  | 
Fc1ccccc1OCCCCN1CCCCC1 | -16.9% (inactive) | 6.04 |  | 
CS(=O)(=O)c1ncc(Cl)c(C(=O)Nc2ccc(OC(F)F)cc2)n1 |  | -13.9 | 18.4 µM (active) | 
COc1ccc(OC[C@@H](O)CNC(=O)c2cccc3c2C(=O)c2ccc(Cl)cc2S3(=O)=O)cc1 | 6.63% (inactive) | 6.27 |  | 
O=C(C1COc2ccccc2O1)N1CCCCC1 (stereo unspecified) | -14.7% (inactive) | 3.75 |  | 
CN1CCN(C(=O)CCCN2C(=O)/C(=C/c3ccccc3)SC2=S)CC1 |  | 3.91 | 8.2 µM (active) | 
CCOC(=O)c1c(C)[nH]c(C(=O)COC(=O)c2oc3ccc(OC)cc3c2C)c1C | 6.95% (inactive) | -6.84 |  | 
CC(C)c1nnc(SCC(=O)N2CCOCC2)n1C | -0.0362% (inactive) | 3.98 |  | 
O=C(Nc1cccc2ncccc12)c1ccc(-c2ccc(Br)cc2)o1 | -6.65% (inactive) | -12.1 |  | 
O=S(=O)(NCC(c1ccco1)N1CCN(c2ccccc2)CC1)c1ccc(F)cc1 (stereo unspecified) | 8.16% (inactive) | 9.35 |  | 
COc1ccc(NC(=O)CCN2CCCCC2)cc1 |  | -13.9 | 18.4 µM (active) | 
COC(=O)c1c(SCC(=O)Nc2ccc(C)cc2)nc(=O)[nH]c1C | -0.206% (inactive) | 11 |  | 
